# Test results taken from paper PMC7862700, “An all-to-all approach to the identification of sequence-specific readers for epigenetic DNA modifications on cytosine”.
# Assays:
# Assay in all cases: DAPPL (digital affinity profiling via proximity ligation, sequencing); 10 mM Tris-HCl pH 7.5, 50 mM NaCl, 1 mM DTT, 4% glycerol, room temperature, 30 min; GST-TFs on glutathione beads, 16-mer random dsDNA library, 0.1% formaldehyde crosslink after washing; high values mean tight binding
# Conditions in all cases: protein: recombinant; tags: N-terminal GST; dsDNA, one strand shown
# [1] = biological target: T1, FLI1 (Homo sapiens, UniProt Q01543 1-452)
# T1 sequence: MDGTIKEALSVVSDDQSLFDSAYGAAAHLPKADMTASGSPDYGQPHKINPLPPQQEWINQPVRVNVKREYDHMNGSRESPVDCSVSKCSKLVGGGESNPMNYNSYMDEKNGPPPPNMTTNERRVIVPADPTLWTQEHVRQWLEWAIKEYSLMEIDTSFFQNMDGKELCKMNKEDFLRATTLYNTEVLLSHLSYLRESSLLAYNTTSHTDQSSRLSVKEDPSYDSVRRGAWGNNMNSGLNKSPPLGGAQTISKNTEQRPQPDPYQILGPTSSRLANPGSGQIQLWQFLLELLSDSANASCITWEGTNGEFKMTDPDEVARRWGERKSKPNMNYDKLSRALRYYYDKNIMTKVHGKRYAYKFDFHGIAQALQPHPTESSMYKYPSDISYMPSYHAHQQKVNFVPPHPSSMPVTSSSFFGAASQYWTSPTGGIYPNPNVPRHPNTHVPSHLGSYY
# Outline: (§1)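 Binding signal is defined as a hexamer's read frequency for one factor over its frequency for the tag-only sample. To obtain reads, GST-fused human transcription factors were expressed in yeast, captured on glutathione beads, barcoded with DNA and pooled with that sample. Pools met 200 nmole of a 16-mer random double-stranded DNA library in Tris/NaCl/DTT/glycerol buffer for 30 min at room temperature before washing, 0.1% formaldehyde crosslinking, proximity ligation (BsaI/T4 ligase, 1 h, 37 °C), PCR and Illumina NextSeq500 sequencing.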
# [2] = biological target: T2, ELK1 (Homo sapiens, UniProt P19419 1-428)
# T2 sequence: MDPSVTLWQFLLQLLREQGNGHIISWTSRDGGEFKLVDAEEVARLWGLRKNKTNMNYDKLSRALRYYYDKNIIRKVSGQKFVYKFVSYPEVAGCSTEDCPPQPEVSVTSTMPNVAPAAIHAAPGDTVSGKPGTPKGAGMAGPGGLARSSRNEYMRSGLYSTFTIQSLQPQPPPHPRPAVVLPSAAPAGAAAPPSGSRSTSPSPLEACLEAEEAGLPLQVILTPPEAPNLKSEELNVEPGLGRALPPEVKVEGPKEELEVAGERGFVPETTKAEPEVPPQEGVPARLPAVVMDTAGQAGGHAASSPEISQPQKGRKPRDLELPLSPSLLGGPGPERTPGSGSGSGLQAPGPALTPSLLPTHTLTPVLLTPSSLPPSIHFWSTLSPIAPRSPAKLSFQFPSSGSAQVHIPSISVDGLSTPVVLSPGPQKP
# Outline: as §1
# [3] = biological target: T3, GABPA (Homo sapiens, UniProt Q06546 1-454)
# T3 sequence: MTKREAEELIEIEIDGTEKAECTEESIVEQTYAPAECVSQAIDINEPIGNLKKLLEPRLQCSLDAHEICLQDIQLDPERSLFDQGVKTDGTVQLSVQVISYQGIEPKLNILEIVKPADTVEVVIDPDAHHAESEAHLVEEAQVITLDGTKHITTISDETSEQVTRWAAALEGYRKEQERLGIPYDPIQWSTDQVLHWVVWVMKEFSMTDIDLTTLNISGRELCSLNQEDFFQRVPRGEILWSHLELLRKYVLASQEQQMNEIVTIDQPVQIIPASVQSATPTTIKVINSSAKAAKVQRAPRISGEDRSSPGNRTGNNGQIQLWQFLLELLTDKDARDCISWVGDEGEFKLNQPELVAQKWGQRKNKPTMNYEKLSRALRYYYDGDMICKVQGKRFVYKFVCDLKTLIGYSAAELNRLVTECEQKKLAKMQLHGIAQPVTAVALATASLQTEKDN
# Outline: as §1
# [4] = biological target: T4, ERG (Homo sapiens, UniProt P11308 1-479)
# T4 sequence: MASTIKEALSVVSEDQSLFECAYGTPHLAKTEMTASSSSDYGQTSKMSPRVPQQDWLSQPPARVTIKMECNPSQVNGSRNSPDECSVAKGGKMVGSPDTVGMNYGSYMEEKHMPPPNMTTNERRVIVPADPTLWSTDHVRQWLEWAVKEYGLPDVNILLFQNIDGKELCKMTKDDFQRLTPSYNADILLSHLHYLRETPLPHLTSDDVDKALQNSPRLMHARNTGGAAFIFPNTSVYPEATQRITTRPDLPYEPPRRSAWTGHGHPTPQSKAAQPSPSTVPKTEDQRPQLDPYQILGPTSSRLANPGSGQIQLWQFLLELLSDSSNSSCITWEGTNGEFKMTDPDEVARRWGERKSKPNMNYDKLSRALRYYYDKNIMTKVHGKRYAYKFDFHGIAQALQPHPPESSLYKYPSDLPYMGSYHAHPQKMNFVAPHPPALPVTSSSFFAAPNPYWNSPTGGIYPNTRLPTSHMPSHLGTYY
# Outline: as §1
# [5] = biological target: ELF1 (Homo sapiens, UniProt P32519 1-619)
# Outline: as §1
# [6] = biological target: T5, EHF (Homo sapiens, UniProt Q9NZC4 1-300)
# T5 sequence: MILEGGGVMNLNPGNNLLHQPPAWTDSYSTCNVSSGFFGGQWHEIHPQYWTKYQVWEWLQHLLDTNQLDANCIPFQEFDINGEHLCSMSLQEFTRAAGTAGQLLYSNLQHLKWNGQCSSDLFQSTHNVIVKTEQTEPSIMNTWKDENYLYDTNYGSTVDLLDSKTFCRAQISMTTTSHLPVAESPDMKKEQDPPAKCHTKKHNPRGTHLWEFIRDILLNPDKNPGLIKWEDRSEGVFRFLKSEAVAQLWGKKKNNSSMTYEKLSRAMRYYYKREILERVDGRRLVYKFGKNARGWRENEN
# Outline: as §1
# [7] = biological target: SPI1 (Homo sapiens, UniProt P17947 1-270)
# Outline: as §1
# [8] = biological target: SPIB (Homo sapiens, UniProt Q01892 1-262)
# Outline: as §1
# [9] = biological target: T6, ELK3 (Homo sapiens, UniProt P41970 1-407)
# T6 sequence: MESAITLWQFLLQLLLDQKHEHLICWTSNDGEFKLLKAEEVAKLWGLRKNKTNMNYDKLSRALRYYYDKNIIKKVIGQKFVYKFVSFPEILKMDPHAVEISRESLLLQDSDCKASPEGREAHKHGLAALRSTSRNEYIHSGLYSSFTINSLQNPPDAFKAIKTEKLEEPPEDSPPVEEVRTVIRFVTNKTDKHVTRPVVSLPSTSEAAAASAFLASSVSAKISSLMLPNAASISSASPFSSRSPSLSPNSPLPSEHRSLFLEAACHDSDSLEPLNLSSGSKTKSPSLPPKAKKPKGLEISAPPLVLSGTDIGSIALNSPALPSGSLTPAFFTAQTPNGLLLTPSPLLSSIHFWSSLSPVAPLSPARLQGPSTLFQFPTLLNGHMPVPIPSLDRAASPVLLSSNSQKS
# Outline: as §1
# Chain of ELF1 (P32519 whole entry): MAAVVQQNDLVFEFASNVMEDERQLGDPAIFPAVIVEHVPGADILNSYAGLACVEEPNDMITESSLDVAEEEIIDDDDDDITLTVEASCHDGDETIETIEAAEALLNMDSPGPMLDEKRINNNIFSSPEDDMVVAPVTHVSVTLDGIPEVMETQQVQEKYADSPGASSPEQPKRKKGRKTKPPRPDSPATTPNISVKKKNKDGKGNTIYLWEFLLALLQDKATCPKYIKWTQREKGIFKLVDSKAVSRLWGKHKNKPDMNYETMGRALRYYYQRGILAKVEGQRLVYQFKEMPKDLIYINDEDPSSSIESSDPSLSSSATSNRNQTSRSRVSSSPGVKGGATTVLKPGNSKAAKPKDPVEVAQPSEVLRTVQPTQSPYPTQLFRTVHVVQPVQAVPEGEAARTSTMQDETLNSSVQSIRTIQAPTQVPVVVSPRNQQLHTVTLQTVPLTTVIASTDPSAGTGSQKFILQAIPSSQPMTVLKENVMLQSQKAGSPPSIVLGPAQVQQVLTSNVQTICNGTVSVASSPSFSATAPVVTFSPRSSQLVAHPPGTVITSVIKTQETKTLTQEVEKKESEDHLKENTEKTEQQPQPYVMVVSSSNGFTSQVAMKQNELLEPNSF
# Chain of SPIB (Q01892 whole entry): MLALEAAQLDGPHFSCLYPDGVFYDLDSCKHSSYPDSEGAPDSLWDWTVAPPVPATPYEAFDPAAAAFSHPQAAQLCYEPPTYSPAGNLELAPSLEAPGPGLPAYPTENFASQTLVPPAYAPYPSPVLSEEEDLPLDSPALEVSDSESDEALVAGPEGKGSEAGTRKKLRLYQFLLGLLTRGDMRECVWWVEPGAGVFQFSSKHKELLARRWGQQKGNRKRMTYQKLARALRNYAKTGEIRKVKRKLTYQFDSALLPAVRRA
Sequence,binding signal [1],binding signal [2],binding signal [3],binding signal [4],binding signal [5],binding signal [6],binding signal [7],binding signal [8],binding signal [9]
CTTTGC,"1.4 fold enrichment (6-mer frequency, TF over GST control)","1.29 fold enrichment (6-mer frequency, TF over GST control)","1.39 fold enrichment (6-mer frequency, TF over GST control)","1.46 fold enrichment (6-mer frequency, TF over GST control)","1.32 fold enrichment (6-mer frequency, TF over GST control)","1.32 fold enrichment (6-mer frequency, TF over GST control)","1.21 fold enrichment (6-mer frequency, TF over GST control)","1.32 fold enrichment (6-mer frequency, TF over GST control)","1.33 fold enrichment (6-mer frequency, TF over GST control)"
ATGCAT,"1.21 fold enrichment (6-mer frequency, TF over GST control)","1.21 fold enrichment (6-mer frequency, TF over GST control)","1.22 fold enrichment (6-mer frequency, TF over GST control)","1.16 fold enrichment (6-mer frequency, TF over GST control)","1.16 fold enrichment (6-mer frequency, TF over GST control)","1.22 fold enrichment (6-mer frequency, TF over GST control)","1.18 fold enrichment (6-mer frequency, TF over GST control)","1.19 fold enrichment (6-mer frequency, TF over GST control)","1.29 fold enrichment (6-mer frequency, TF over GST control)"
TTCGCC,"1.26 fold enrichment (6-mer frequency, TF over GST control)","1.28 fold enrichment (6-mer frequency, TF over GST control)","1.2 fold enrichment (6-mer frequency, TF over GST control)","1.15 fold enrichment (6-mer frequency, TF over GST control)","1.15 fold enrichment (6-mer frequency, TF over GST control)","1.11 fold enrichment (6-mer frequency, TF over GST control)","1.1 fold enrichment (6-mer frequency, TF over GST control)","1.14 fold enrichment (6-mer frequency, TF over GST control)","1.08 fold enrichment (6-mer frequency, TF over GST control)"
ACATCC,"2.58 fold enrichment (6-mer frequency, TF over GST control)","2.73 fold enrichment (6-mer frequency, TF over GST control)","2.39 fold enrichment (6-mer frequency, TF over GST control)","3.08 fold enrichment (6-mer frequency, TF over GST control)","2.35 fold enrichment (6-mer frequency, TF over GST control)","2.7 fold enrichment (6-mer frequency, TF over GST control)","2.5 fold enrichment (6-mer frequency, TF over GST control)","2.69 fold enrichment (6-mer frequency, TF over GST control)","2.98 fold enrichment (6-mer frequency, TF over GST control)"
CTTGGG,"1.24 fold enrichment (6-mer frequency, TF over GST control)","1.38 fold enrichment (6-mer frequency, TF over GST control)","1.36 fold enrichment (6-mer frequency, TF over GST control)","1.29 fold enrichment (6-mer frequency, TF over GST control)","1.26 fold enrichment (6-mer frequency, TF over GST control)","1.14 fold enrichment (6-mer frequency, TF over GST control)","1.29 fold enrichment (6-mer frequency, TF over GST control)","1.39 fold enrichment (6-mer frequency, TF over GST control)","1.47 fold enrichment (6-mer frequency, TF over GST control)"
TCTTGA,"1.33 fold enrichment (6-mer frequency, TF over GST control)","1.31 fold enrichment (6-mer frequency, TF over GST control)","1.33 fold enrichment (6-mer frequency, TF over GST control)","1.24 fold enrichment (6-mer frequency, TF over GST control)","1.3 fold enrichment (6-mer frequency, TF over GST control)","1.35 fold enrichment (6-mer frequency, TF over GST control)","1.25 fold enrichment (6-mer frequency, TF over GST control)","1.27 fold enrichment (6-mer frequency, TF over GST control)","1.29 fold enrichment (6-mer frequency, TF over GST control)"
TCTCTC,"1.37 fold enrichment (6-mer frequency, TF over GST control)","1.27 fold enrichment (6-mer frequency, TF over GST control)","1.36 fold enrichment (6-mer frequency, TF over GST control)","1.22 fold enrichment (6-mer frequency, TF over GST control)","1.35 fold enrichment (6-mer frequency, TF over GST control)","1.36 fold enrichment (6-mer frequency, TF over GST control)","1.39 fold enrichment (6-mer frequency, TF over GST control)","1.31 fold enrichment (6-mer frequency, TF over GST control)","1.36 fold enrichment (6-mer frequency, TF over GST control)"
AACCCC,"1.08 fold enrichment (6-mer frequency, TF over GST control)","1.17 fold enrichment (6-mer frequency, TF over GST control)","1.1 fold enrichment (6-mer frequency, TF over GST control)","1.17 fold enrichment (6-mer frequency, TF over GST control)","1.16 fold enrichment (6-mer frequency, TF over GST control)","1.21 fold enrichment (6-mer frequency, TF over GST control)","1.12 fold enrichment (6-mer frequency, TF over GST control)","1.18 fold enrichment (6-mer frequency, TF over GST control)","1.14 fold enrichment (6-mer frequency, TF over GST control)"
